In PubChem BioAssay (NCI) one finds growth inhibition data, which are given here for 20 molecules.

Compounds without any hit were thinned out: in the full panel of roughly 79,000, 15% have a hit. Values without a mark were called inactive. The source made the active and inactive calls. Rule as the data show it: active = growth inhibition above about 70%; inactive = the rest.

Experiment [1] is described as follows: NCI Yeast Anticancer Drug Screen. Data for the rad50 strain (AID 155).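 Also: 0% = growth of vehicle-only cultures of the same strain.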 To be noted: S. cerevisiae rad50 strain growth inhibition; at 50.0 µM; hits give high values. The procedure, abridged: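 Relative growth inhibition (compound vs vehicle) was measured in yeast with a defined repair-gene alteration.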
Experiment [2] is described as follows: NCI Yeast Anticancer Drug Screen. Data for the mec2-1 strain (AID 157). To be noted: S. cerevisiae mec2-1 strain, at 50.0 µM, hits give high values. The procedure, abridged: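 Using mec2-1 yeast: add compound, measure growth, express inhibition versus vehicle-treated cultures.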
Experiment [3] is described as follows: NCI Yeast Anticancer Drug Screen. Data for the sgs1 mgt1 strain (AID 161).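 Also: 0% = growth of cultures given vehicle only.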 To be noted: S. cerevisiae sgs1 mgt1 strain, at 50.0 µM, hits give high values. The gist of the method:
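Yeast cells carrying a defined DNA-repair defect were exposed to test compounds. Growth inhibition was measured relative to vehicle-treated controls.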

Experiment [4] can be described thus: NCI Yeast Anticancer Drug Screen. Data for the cln2 rad14 strain (AID 165).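 Also: 0% = growth equal to vehicle treated cultures.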 To be noted: S. cerevisiae cln2 rad14 strain, at 50.0 µM, hits give high values. The gist of the method:
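Yeast strain cln2 rad14, bearing defects in cell cycle control and DNA repair, serves as the test system; values reflect growth inhibition compared with vehicle.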

Experiment [5] can be described thus: NCI Yeast Anticancer Drug Screen. Data for the bub3 strain (AID 167). To be noted: S. cerevisiae bub3 mutant strain, at 50.0 µM, hits give high values. The procedure, abridged:
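Screening used yeast with an engineered genetic alteration affecting cell cycle control. Compound-exposed cultures were compared with vehicle cultures, and reduced growth was taken as inhibition.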

Experiment [6] is described as follows: NCI Yeast Anticancer Drug Screen. Data for the mlh1 rad18 strain (AID 175). To be noted: S. cerevisiae mlh1 rad18 strain growth inhibition; at 50.0 µM; hits give high values. The procedure, abridged: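 Steps: expose repair-defective yeast to compound; measure growth; express inhibition against vehicle-treated controls.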

For the molecule `CS(=O)(=O)Oc1c(Cl)cc(Cl)c2cccnc12`, the growth inhibition in experiment [1] is 7.8%; in experiment [2], -1.1%; in experiment [3], -3.75%; in experiment [4], -13.7%; in experiment [5], 1.2%; in experiment [6], 11.2%.

On to `CCCC(=O)c1cc(-c2cc(C(=O)CCC)nc(N)n2)nc(N)n1`, for which the growth inhibition in experiment [1] was 3.65%; in experiment [2], -3.4%; in experiment [3] it was 3.1%; in experiment [4], -15.9%; in experiment [5] it was -7.1%; in experiment [6] it was -0.4%.

Turning to `CCOc1ccc(NC(=O)CC2SC(N)=NC2=O)cc1` (stereo not given), the growth inhibition in experiment [1] was -15.2%; in experiment [2] it was -35.5%; in experiment [3], -1.9%; in experiment [4], 8.5%; in experiment [5], -2.8%; in experiment [6] it was -0.6%.

Turning to `NC(=O)C(Cc1ccc(O)cc1)NC(=O)c1cccnc1` (stereo not given), the growth inhibition in experiment [1] is -7.3%; in experiment [2], 0.7%; in experiment [3] it was -0.95%; in experiment [4], -2.05%; in experiment [5], -9.05%; in experiment [6], 4.35%.

Turning to `NC(CCC(=O)OCCn1c2ccccc2c2ccccc21)C(=O)O` (stereo not given), the growth inhibition in experiment [1] was -1.9%; in experiment [2], -2.4%; in experiment [3], 3.3%; in experiment [4], -2.1%; in experiment [5], 18.1%; in experiment [6], 3.95%.

Consider `COc1ccccc1C(=O)N/N=C\c1c[nH]c2ccccc12`, for which the growth inhibition is -3.35% in experiment [1]; 2.05% in experiment [2]; -4.85% in experiment [3]; -6.25% in experiment [4]; -5.15% in experiment [5]; -8.3% in experiment [6].

For `CC(=O)c1cc2c(cc1C)C(C)=C(C)C2(C)C`, the growth inhibition in experiment [1] was -3.1%; in experiment [2] it was -2.35%; in experiment [3], 1.55%; in experiment [4] it was -13.4%; in experiment [5], 0.65%; in experiment [6], -2.9%.

Consider `Cc1cc(C)c(C)c(CC(C)(COS(C)(=O)=O)COS(C)(=O)=O)c1C`, for which the growth inhibition in experiment [1] is 8.6%; in experiment [2], 11%; in experiment [3], 27.1%; in experiment [4], 39.2%; in experiment [5], 5.85%; in experiment [6] it was 28.1%.

In the case of `O=C(Nc1nccs1)c1cc(C2=CC=CC([N+](=O)[O-])C=C2)nc(=S)[nH]1` (stereo not given), the growth inhibition is -12.9% in experiment [1]; -18.5% in experiment [2]; -23.8% in experiment [3]; -8.45% in experiment [4]; -8.65% in experiment [5]; -7.6% in experiment [6].

For the molecule `CN(C)CCNC(=O)c1cccc2ccc(-c3ccncc3)nc12`, the growth inhibition in experiment [1] is 6.15%; in experiment [2], 11%; in experiment [3] it was -20.7%; in experiment [4], -3.3%; in experiment [5] it was -19.9%; in experiment [6], -27.8%.

Regarding `N#C/C(=C/NC(=S)NCc1ccccc1)C(N)=O`, the growth inhibition in experiment [1] is -32.6%; in experiment [2], -42.1%; in experiment [3] it was -4.6%; in experiment [4] it was 0.25%; in experiment [5] it was 6.7%; in experiment [6] it was -0.3%.

As to `COc1ccc(C)cc1NC(=O)c1c(Br)c(Br)c(Br)c(Br)c1C(=O)O`, the growth inhibition in experiment [1] is 4.25%; in experiment [2], -11.1%; in experiment [3], 10.4%; in experiment [4], 12.8%; in experiment [5] it was 6.8%; in experiment [6], 10.8%.

As to `N=C(N)SCc1cn2ccccc2n1`, the growth inhibition in experiment [1] was -37%; in experiment [2], -30.5%; in experiment [3], -62.7%; in experiment [4], 1.35%; in experiment [5], -27.6%; in experiment [6], -50.8%.

For the molecule `COC(=O)C1CC=CCCC1=O` (stereo not given), the growth inhibition in experiment [1] was -3.8%; in experiment [2], -10.8%; in experiment [3], 23.7%; in experiment [4], 12.2%; in experiment [5] it was 43.7%; in experiment [6], 5.65%.

Consider `CCOC(=O)c1ccc(NC(=O)c2cccc(Cl)c2)cc1`, for which the growth inhibition was 0.1% in experiment [1]; -6.85% in experiment [2]; -4.25% in experiment [3]; -5.45% in experiment [4]; 9.5% in experiment [5]; 1.25% in experiment [6].

As to `Nc1ccnn2c(-c3ccccc3)nnc12`, the growth inhibition in experiment [1] was -0.55%; in experiment [2], 1.85%; in experiment [3], -5.7%; in experiment [4], 4.25%; in experiment [5], 12.4%; in experiment [6], 2.35%.

As to `COc1ccc(OC(=O)Nc2ccc(OC)cc2Cl)cc1`, the growth inhibition was 3% in experiment [1]; 5.75% in experiment [2]; 7.05% in experiment [3]; 12.6% in experiment [4]; 24.7% in experiment [5]; 7.7% in experiment [6].

For `CC(=O)Nc1ccc2nc(N)sc2c1`, the growth inhibition in experiment [1] was 13%; in experiment [2] it was 5.55%; in experiment [3], -16.1%; in experiment [4], -3.65%; in experiment [5], 3.8%; in experiment [6], 6.6%.

With `O=C(Nc1cc(Cl)c(I)c(Cl)c1)C(F)(F)F`, the growth inhibition in experiment [1] was 96.6% (active); in experiment [2] it was 97.4% (active); in experiment [3], 96.8% (active); in experiment [4], 97% (active); in experiment [5], 79.8% (active); in experiment [6], 97.5% (active).

With `CS(=O)(=O)OCCCCCCCCCCCC1C=CCC1` (stereo not given), the growth inhibition was 10.3% in experiment [1]; -32.4% in experiment [2]; 5.15% in experiment [3]; 11.8% in experiment [4]; -8.25% in experiment [5]; 3.1% in experiment [6].
